This passage reports growth results from PubChem BioAssay (NCI).

The structures appear in SMILES notation. This is part of a sample that, as a whole, favours compounds with a hit. Of some 83,000 tested, about 20% had one in any assay.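 Plates (96-well) were seeded with cells, treated with compound at one concentration, and incubated for 48 hours before percent growth was determined.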 Activity calls are given as the source filed them. Rule for the calls: active = growth percent below 10; inactive = the rest.

The subject of the test is HOP-92 NSCLC. The test is described as follows: NCI-60 one-dose screen, 48 h (100 = growth as untreated, 0 = no growth, -100 = all killed). Particulars: 10 µM.
In the case of `CCCC(C)OCC(=O)O` (centres undefined), the growth was 76.6% (inactive).

`O=c1[nH][nH]c(=O)c2cc([N+](=O)[O-])ccc12`: the growth was 107% (inactive).

Regarding `O=[N+]([O-])c1ccc(N=Nc2ccc(O)c3ccccc23)cc1`, the growth is 10.8% (inactive).

As for `CCCCCCCCO`, the growth was 107% (inactive).

As for `Cn1cnc2nc(Cl)nc(Cl)c21`, the growth is 31.3% (inactive).

`OCC(O)C(O)C(O)C(O)/C=N/O` (centres undefined): the growth was 74.8% (inactive).

In the case of `O=C(O)COCC(=O)O`, the growth was 72.4% (inactive).

Take `Cc1ccc(S(=O)(=O)O)c(C)c1`: the growth was 92.4% (inactive).

Consider `NC(=S)N/N=C/c1ccc(N)cc1`, for which the growth is 89.1% (inactive).

`O=c1[nH]nc(SC2CCCCC2)c(=O)[nH]1`: the growth was 82% (inactive).

As to `CC1CC(O)C2C3(C)CCCC2(COC3=O)C12CCC1(CCOC1=O)O2` (centres undefined), the growth is 81.8% (inactive).

In the case of `CCOc1ccc(Br)cc1/C=N\N=C\c1cc(Br)ccc1OCC`, the growth is 92.2% (inactive).

As for `S=C1CCCCCN1`, the growth is 103% (inactive).

`CC1CCCCN1C(=S)Nc1ccc(S(=O)(=O)N2CCCCC2)cc1` (centres undefined): the growth was 63.1% (inactive).

For the molecule `COc1cc(C2c3cc4c(cc3C3OC(=O)C2C3CO)OCO4)cc(OC)c1OC` (centres undefined), the growth is 45.7% (inactive).

`CCCCOC(=O)c1ccc(C(C)C)cc1`: the growth was 88.2% (inactive).

With `NCCCN`, the growth was 103% (inactive).

Turning to `O=C(O)CCCC(=O)O`, the growth was 72.6% (inactive).

Consider `COc1ccc(-c2cc3c(nn2)-c2ccccc2C3=O)cc1`, for which the growth is 98.3% (inactive).
